Assay results from the OligoGym collection.

Target: TSPYL2
Assay: pooled miR-30 sensor sort-seq; sequence = guide strand
Settings: shRNA
Note: reference of the scale not given here.

Sequence	sensor-assay potency score (higher = more potent)
TTCATTGTCACTGTCGCTGCTG	0.841
ATGTCTGAGATCCTGTACCTGC	-1.08
ATTGTCTTCAGGATTCTCGTTG	-0.109
TTGACAATCACCATGTTTGTGA	0.272
ATAGATGTCCTCATCTTGCTGG	0.469

Target: TTC27
Assay: as above
Settings: shRNA

Sequence	sensor-assay potency score (higher = more potent)
TTCTAGAGTCACACAGCGCTGA	0.0912
TATCCAACTGATCTTTTGCTTT	-0.994
TTTAAGGACCTGAACATCTTTG	-0.304
TTACTTTTTGTTTTAATCGGAT	-0.347
TTCTTTTGAAAATTAGTGCAGA	-0.195
TACAGATGTATCTTTTACCAGC	-0.789
TACACTTGAGAGCTTCTTGTAA	-0.514
TTGCTGAACCTTGATAGTCTTC	-0.804
TACACACTCTTGAAACTCCTTA	0.361
TGAACCTTGATAGTCTTCCAAG	-1.57
TTAAAAATCAATATCTTGCATT	-0.512
TTTTTCTCCAGCTCTTGTCTAA	-0.459

Target: TTC7A
Assay: as above
Settings: shRNA

Sequence	sensor-assay potency score (higher = more potent)
TTCTGCAAGCTCACTGTCCGGT	0.427
TTTGGCTTCGCTCATCTTCGGC	-0.912
TTGGCTTCGCTCATCTTCGGCT	-0.61
TGGCACTGGAGATCTGTCGGAC	-0.75
TCTCCTTCAAACACTGCTCCAG	-0.633
TTCAGATGCCTCGACGTGCTGT	-0.177
TAGAGTACTGAGTGAGAAGTGG	-0.197
TTCCTCGATGTTGTCCTTGGGG	-0.621
TTTGATGACAAAAGCCTCCGAC	-0.154
TTGTGGTCTTCTCCAATTCCTG	-1.59
TCTTGCTTGGACTTCAGGGTGG	0.115
TTCATCTTGCTTGGACTTCAGG	-0.871

Target: TTLL3
Assay: as above
Settings: shRNA

Sequence	sensor-assay potency score (higher = more potent)
TTGGATTGTAAAGATCTTCTTC	0.486
TTGCACGCCAGCACAGAGCCGG	-1.05
TGTCGCGGTAGAACCACACGGT	-0.291
TAGCTGTCGCGGTAGAACCACA	-1.71
TACTTCTGCACCACCCACTTGC	-0.25
TAGGGTATGACTTCCACTCAGA	-0.0416
TTCTGCACCACCCACTTGCCGT	-1.06
TTTATTTGGTGTTGGATCCAGG	-0.616
ATCATCGAAGTCGAACAGCTGT	-0.524
TTGACCTTCCGACAGGTGCTAG	-0.947
TTTGCCTTTGGCCTTGACCTTC	-0.876
